Bioassay records (PubChem)
This is a sample that favours compounds with a hit; in the whole collection about 3.7% have one here.
HepG2 tox: kills HepG2 cells in TGF-b inhibitor counter-screen | HepG2 CAGA-GFP viability, ATP luminescence, 18 h | actives 0.76% (n = 410,000) | AID 588856 | Potency, µM (doses to about 46.1 µM), inactives show top-dose activity change, negative = cytotoxicity, hits mostly cytotoxic
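HepG2 CAGA-GFP cells (1000/well, DMEM with 1% FBS) received compound, then TGF-beta at 500 pg/mL final, and were incubated 18 hours at 37 degrees C. Viability was read by CellTiter-Glo luminescence. Media-only wells were set as complete cell-killing and DMSO as no toxicity.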
ATXN2 expr inh: reduces ATXN2 reporter expression in HEK-293 cells; HEK-293 ATXN2-luciferase reporter, luminescence, 24 h; Potency, µM (doses to about 57 µM), without a hit: top-dose activity change, negative = inhibition, hits mostly inhibitors; actives 0.72% (n = 360,000); AID 1745845; further: on the % scale 0 is the no-effect control and ±100 the full control effect; nearly all actives have a fitted effect of over 55% in size
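qHTS (up to 57 uM final) was run with 24 h compound exposure of reporter cells at 37 °C. Each well was multiplexed: SteadyGlo luminescence measured ATXN2-luciferase expression after a fluorogenic Gly-Phe-AFC viability readout (25 uM final).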
TGFb inhibitor: inhibitors of TGF-b signaling. actives 1.2% (n = 410,000). Potency, µM (doses to about 46.1 µM), for inactives: at the top dose activity, negative = inhibition, usual class: inhibitors. HepG2 CAGA-GFP TGF-b/SMAD3 reporter, GFP fluorescence, 18 h; TGF-beta stimulated, 500 pg/mL final. AID 588855; further: on the % scale 0 is the no-effect control and ±100 the full control effect; nearly all actives have a fitted effect of over 65% in size
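HEPG2 CAGA-GFP reporter cells (1000/well, DMEM with 1% FBS) received compounds, then recombinant TGF-beta at 500 pg/mL final for 18 hours at 37 degrees C. Per-cell GFP summed per well was normalised to unstimulated and stimulated DMSO controls before curve fitting.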
GLP1R ag: agonists of human GLP-1 receptor; P43220; HEK293 GLP-1R CRE-luciferase, luminescence, 4-6 h; cells express a hypersensitive GLP-1R form; Potency, µM (doses to about 45.6 µM), for inactives: at the top dose activation, hits mostly activators; actives 0.007% (n = 380,000); further: % of control where 0% means no effect
Target sequence (P43220 whole entry, looked up): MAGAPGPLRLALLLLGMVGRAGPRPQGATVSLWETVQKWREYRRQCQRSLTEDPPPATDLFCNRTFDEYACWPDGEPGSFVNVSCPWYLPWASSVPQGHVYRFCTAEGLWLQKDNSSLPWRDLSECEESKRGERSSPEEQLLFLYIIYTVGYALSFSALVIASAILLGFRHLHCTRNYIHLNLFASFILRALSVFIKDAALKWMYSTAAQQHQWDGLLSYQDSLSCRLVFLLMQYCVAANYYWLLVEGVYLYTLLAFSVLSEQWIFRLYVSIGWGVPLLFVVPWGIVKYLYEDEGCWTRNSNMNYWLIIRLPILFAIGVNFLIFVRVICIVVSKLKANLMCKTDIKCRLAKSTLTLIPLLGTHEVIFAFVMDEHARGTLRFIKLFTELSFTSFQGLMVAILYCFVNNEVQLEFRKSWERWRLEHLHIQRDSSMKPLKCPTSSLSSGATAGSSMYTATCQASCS
S2 tox: viability counter-screen for ATXN expression inhibitors. S2 cells (HEK-293 line with an ATXN2-luciferase reporter) viability, CellTiter-Fluor protease fluorescence, 24 h. Potency, µM (series often up to 56.7 µM), hits mostly cytotoxic. actives 0.49% (n = 400,000); further: nearly all actives have a fitted effect of over 40% in size
GLP-1R inv ag: GLP-1 receptor (human) inverse agonism | Potency, µM (doses to about 38.3 µM), inactives show at the top dose activity change, negative = inhibition, usual class: inhibitors | HEK293 GLP-1R CRE-luciferase, luminescence, 24 h; GLP-1R form is constitutively active | P43220 | actives 1.6% (n = 410,000); further: on the % scale 0 is the no-effect control and ±100 the full control effect; nearly all actives have a fitted effect of over 55% in size
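Inverse agonism was detected as reduced cAMP-driven luciferase luminescence after 24 h compound treatment. The cells were HEK293 clones expressing constitutively active human GLP-1R with the reporter. Reporter-only and GPR119 cell lines served as counterscreen controls.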
Numbers without * were called inactive; [ ] = remark or other dose. The call rests on the fitted dose curve; in most records, active means well fitted curve in the direction sought with a large enough effect; inconclusive means small, poorly fitted or top-dose-only effect, or another doubt; inactive means no such curve, though single readings can be large; an effect the other way counts as inactive or inconclusive. Potency means the concentration at half of the fitted maximal effect.

CCN1C(=O)[C@@H]2Cc3c([nH]c4ccccc34)C(c3cc(OC)c(OC)c(OC)c3)N2C1=S (stereo partly drawn) was read as HepG2 tox -27%, TGFb inhibitor 158%, GLP1R ag 7%, S2 tox inactive and GLP-1R inv ag inconclusive.
`CCCCCCCC(=O)Nc1ccc(C(=O)N/N=C/c2cccc([N+](=O)[O-])c2)cc1` gave HepG2 tox 8%, ATXN2 expr inh inconclusive, TGFb inhibitor -9%, GLP1R ag -13%, S2 tox 7.9µM* and GLP-1R inv ag -26%.
For CC(C)(C)c1nc2cc(Cl)c([N+](=O)[O-])cc2o1 the results were HepG2 tox -20%, ATXN2 expr inh -32%, TGFb inhibitor 7.1µM*, GLP1R ag -7%, S2 tox inactive and GLP-1R inv ag inconclusive.
For Cc1ccc(/C=C/C(=O)c2ccccc(=O)c2O)c(C)c1 the results were HepG2 tox -58%, ATXN2 expr inh inconclusive, TGFb inhibitor 13µM*, GLP1R ag 7%, S2 tox inconclusive and GLP-1R inv ag inconclusive.
COCc1c(C(=O)N2CCN(c3ccccc3)CC2)cnn1-c1nccc(-c2ccco2)n1 was read as S2 tox inactive.
Screening COc1ccc2c(c1)CC(C(=O)Nc1ccc(OC)cc1OC)CO2 (stereo not drawn) returned HepG2 tox -13%, ATXN2 expr inh -7%, TGFb inhibitor 0%, S2 tox inactive and GLP-1R inv ag -14%.
`CCn1c(NCc2ccc(OC)c(OC)c2)nc2ccccc21` gave HepG2 tox -24%, TGFb inhibitor -20% and GLP-1R inv ag -10%.
For C[C@H](CO)N1C[C@H](C)[C@@H](CN(C)Cc2ccc(Cl)c(Cl)c2)Oc2c(NS(=O)(=O)c3ccc(F)cc3)cccc2C1=O the results were HepG2 tox -16%, ATXN2 expr inh inconclusive, TGFb inhibitor inconclusive, GLP1R ag -1%, S2 tox inconclusive and GLP-1R inv ag 11µM*.
`O=C(c1ccccc1CCc1ccccc1)N1CCCC1` gave HepG2 tox -4%, ATXN2 expr inh -13%, TGFb inhibitor 4%, GLP1R ag 0%, S2 tox inactive and GLP-1R inv ag inconclusive.
For CCCCn1nc(NC(=O)c2cccc(Cl)c2)c2cc3cccc(C)c3nc21 the results were HepG2 tox 4% and GLP-1R inv ag 2%.
For Cc1cccc(C(=O)NCC(=O)OCC(=O)c2ccc3ccccc3c2)c1 the results were HepG2 tox -3% and TGFb inhibitor -10%.
Cc1ccc(-c2ccnc(-n3ncc(C(=O)N(C)CC4CCCN(C)C4)c3C)n2)o1 (stereo not drawn) was read as S2 tox inactive.
Screening COc1ccccc1CN1C[C@@H]2C[C@@H](c3ccc(C)cc3)N3CCC[C@@]23C1=O returned HepG2 tox -15%, ATXN2 expr inh -19%, TGFb inhibitor inconclusive, GLP1R ag 4%, S2 tox inactive and GLP-1R inv ag inconclusive.
Screening O=C(O)c1cc(/C=N\O)ccc1OCc1ccccc1 returned HepG2 tox 0%, ATXN2 expr inh 6%, TGFb inhibitor -4%, GLP1R ag -13%, S2 tox inconclusive and GLP-1R inv ag 15%.
`CCCCNC(=O)[C@@H]1CC=C[C@@H]2CCN(C3CCCCC3)C(=O)[C@@H]21` gave HepG2 tox -36% and TGFb inhibitor -28%.
Oc1c(Cl)cc(Oc2cc(Cl)c(O)c(CN3CCOCC3)c2)cc1CN1CCOCC1 was read as HepG2 tox -1%, ATXN2 expr inh -20%, TGFb inhibitor -1%, GLP1R ag 14%, S2 tox inactive and GLP-1R inv ag 11µM*.
CC(O)C1C(=O)N2C(C(=O)O)=C(SC3CNC(C(=O)N(C)C)C3)C(C)C12 (stereo not drawn) was read as ATXN2 expr inh 7%.
`Cc1sc(NC(=O)c2ccco2)c(C(c2ccc(F)cc2)N2CCN(C)CC2)c1C` (stereo not drawn) gave HepG2 tox 11µM*, ATXN2 expr inh 1%[11.3 µM], TGFb inhibitor 16µM*, GLP1R ag 0%, S2 tox inactive and GLP-1R inv ag 7.1µM*.
For CCC(CO)Oc1cc(NCc2ccccc2)c2ncn(C(C)C)c2c1 (stereo not drawn) the results were HepG2 tox -28%, ATXN2 expr inh -22%, TGFb inhibitor inconclusive, GLP1R ag 2%, S2 tox inconclusive and GLP-1R inv ag 10%.
O=C(C=Cc1ccccc1F)c1ccccc1 was read as HepG2 tox -57%, ATXN2 expr inh inconclusive, TGFb inhibitor 11µM*, GLP1R ag -1% and GLP-1R inv ag -6%.
`CCCOc1cccc(C(=O)Nc2cc(-c3nc4ccccc4[nH]3)ccc2C)c1` gave HepG2 tox -29%, ATXN2 expr inh inconclusive, TGFb inhibitor inconclusive, S2 tox 20µM* and GLP-1R inv ag inconclusive.
`Fc1ccc(-c2nc3ccc(Br)cn3c2Cc2ccccc2)cc1` gave HepG2 tox -50%, ATXN2 expr inh 10%, TGFb inhibitor -11%, GLP1R ag 17%, S2 tox inconclusive and GLP-1R inv ag 8.9µM*.
For O=C(CCN1CCN(c2ccccc2F)CC1)c1ccc(Br)cc1 the results were HepG2 tox 16µM*, ATXN2 expr inh 4%, TGFb inhibitor inconclusive, GLP1R ag -3%, S2 tox inactive and GLP-1R inv ag inconclusive.
`Cc1nc2c(sc(=S)n2Cc2ccco2)c(=O)n1CC(=O)Nc1ccccc1F` gave HepG2 tox -2%, ATXN2 expr inh -20%, TGFb inhibitor 5%, GLP1R ag 8%, S2 tox inconclusive and GLP-1R inv ag inconclusive.
For CCC(C)S(=O)(=O)c1oc(-c2ccc(F)cc2)nc1S(=O)(=O)c1ccc(F)cc1 (stereo not drawn) the results were HepG2 tox 3.5µM*, TGFb inhibitor inconclusive and GLP-1R inv ag inconclusive.
